Laboratory results: PubChem BioAssay (NCATS)
Records with an inconclusive call do not appear. Values without a mark were called inactive. The source made the active and inactive calls. Calls follow the shape of the dose curve; as a rule, active = well fitted cell-killing curve with a large enough effect; inconclusive = small, poorly fitted or top-dose-only effect, or effect the other way; inactive = no such curve, though single readings can be large or run the other way.

assay: Quantitative High-Throughput drug screen in 47 multiple myeloma cell lines against the NCATS MIPE library collection: KMM1_JCRB cell viability assay (AID 1918960); settings: KMM1 myeloma viability, CellTiter-Glo ATP luminescence, 48 h; series mostly up to 45.8 µM; viability (% of DMSO): at the top concentration; also: nearly all actives have a fitted effect of over 30% in size
Excerpt: PI: Beverly A. Mock Ph.D.
Laboratory of Cancer Biology and Genetics,
Center for Cancer Research, National Cancer Institute,
National Institute of Health, Bethesda, Maryland
Drug resistance and disease progression are common in multiple myeloma (MM) patients, underscoring the need for new therapeutic combinations. […] We hypothesized that effective combinations would reduce MYC expression and enhance p16 activity. […] These preclinical data identify potentially useful drug combinations for evaluation in drug-resistant MM and reveal potential mechanisms of combined drug sensitivity.
Described herein is the primary MIPE qHTS used to cherrypick compounds. Validated compounds were then further tested for potential synergistic activiy.
[1] Peat TJ, Gaikwad SM, Dubois W, Gyabaah-Kessie N, Zhang S, Gorjifard S, Phyo Z, Andres M, Hughitt VK, Simpson RM, Miller MA, Girvin AT, Taylor A, Williams D, D'Antonio N, Zhang Y, Rajagopalan A, Flietner E, Wilson K, Zhang X, Shinn P, Klumpp-Thomas C, McKnight C, Itkin Z, Chen L, Kazandijian D, Zhang J, Michalowski AM, Simmons JK, Keats J, Thomas CJ, Mock BA. Drug combinations identified by high-throughput screening promote cell cycle transition and upregulate Smad pathways in myeloma. Cancer Lett. 2023 Aug 1;568:216284. doi: 10.1016/j.canlet.2023.216284. Epub 2023 Jun 24. PMID: 37356470; PMCID: PMC10408729.
SEQUENCE No. (e.g., 1, 2, 3, etc.); […] (e.g., Cells, Incubation, Reagent, etc.); VALUE and DESCRIPTION.
1; Cells; 5 uL; white, solid bottom 1536-well Greiner assay plate.
2; Compounds; 23 nL; Kalypsis pin tool (Wako USA) equipped with a 1536-well pin head to transfer to the assay plates.
3; Incubation; 48 hours; 37C incubation.
4; Reagent;5uL; CellTiter Glo (Promega).
5; Detector; 425V; Luminescence; Viewlux PerkinElmer.
NOTES (numbers refer to Sequence numbers above)
1. The cell-based screening methods employed in this study were like those previously published. Briefly, the corresponding myeloma cell lines were screened in 1,536-well plates with 500 cells, 5-uL per well for inhibition of cell viability (assessed by measuring ATP levels with CellTiterGlo).
2. NCATS MIPE 4.0 library of approved and investigational drugs were added using the Kalypsis pin tool. Wells treated with DMSO only for 100% viability and media only cells for 0% viability were used as controls.
3. The assay plates were covered and incubated for 48 hours in a 37C, 5% CO2 incubator with controlled humidity.
4. After 48 hours, CellTilter-GloTM luminescent substrate mix (Promega) reagent was added to the assay plate and plates we incubated for 5 min at room temperature.
5. Signal was measured as median relative luminescence units on a ViewLux (PerkinElmer) multiplate reader.
[1] Heske CM, Davis MI, Baumgart JT, Wilson K, Gormally MV, Chen L, Zhang X, Ceribelli M, Duveau DY, Guha R, Ferrer M, Arnaldez FI, Ji J, Tran HL, Zhang Y, Mendoza A, Helman LJ, Thomas CJ. Matrix Screen Identifies Synergistic Combination of PARP Inhibitors and Nicotinamide Phosphoribosyltransferase (NAMPT) Inhibitors in Ewing Sarcoma. Clin Cancer Res. 2017 Dec 1;23(23):7301-7311. doi: 10.1158/1078-0432.CCR-17-1121. Epub 2017 Sep 12. PMID: 28899971; PMCID: PMC6636827.
Potency is read from the fitted curve at half-maximal effect.

SMILES | viability (% of DMSO) | Potency
N[C@H]1CN(c2c(F)cc3c(=O)c(C(=O)O)cn(C4C[C@@H]4F)c3c2Cl)CC12CC2 (stereo not given in full) | 82% | –
O=[N+]([O-])c1cn2c(n1)OC[C@@H](OCc1ccc(OC(F)(F)F)cc1)C2 | 107% | –
Cn1cc(C[C@@H](N)C(=O)O)c2ccccc21 | 109% [at 23.2 µM] | –
COC(=O)C1C2CC3c4[nH]c5cc(OC)ccc5c4CCN3CC2CC(OC(=O)c2cc(OC)c(OC)c(OC)c2)C1OC (stereo not given) | – | 20900 nM (active)
COC(=O)[C@@H]1[C@H]2C[C@@H]3c4[nH]c5ccccc5c4CCN3C[C@@H]2CC[C@@H]1O | 96% | –
COc1cc([C@@H]2c3cc4c(cc3[C@H](O)[C@H]3COC(=O)[C@@H]23)OCO4)cc(OC)c1OC | – | 83.3 nM (active)
CCOC(=O)C1=C(C)NC(=S)NC1c1cccc(O)c1 (stereo not given) | – | 469 nM (active)
C=CC[C@@H]1C=C(C)C[C@H](C)C[C@H](OC)[C@H]2O[C@@](O)(C(=O)C(=O)N3CCCC[C@H]3C(=O)O[C@H](C(C)=C[C@@H]3CC[C@H](O)[C@H](OC)C3)[C@@H](C)[C@@H](O)CC1=O)[C@@H](C)C[C@@H]2OC | – | 2090 nM (active)
Cc1ccc2nc(NCCN)c3ncc(C)n3c2c1 | – | 7430 nM (active)
Nc1ccc(C(=O)Nc2cccc(-c3nc(N4CCOCC4)c4oc5ncccc5c4n3)c2)cn1 | – | 418 nM (active)
C[C@H]1[C@@H](OC(=O)CCC(=O)O)O[C@@H]2O[C@@]3(C)CC[C@@H]4[C@H](C)CC[C@@H]1[C@@]24OO3 | – | 332 nM (active)
CCCCCN=C(N)NN=Cc1c[nH]c2ccc(OC)cc12 | – | 3320 nM (active)
CC(C)(O)CC[C@@H](O)[C@](C)(O)[C@H]1CC[C@@]2(O)C3=CC(=O)[C@@H]4C[C@@H](O)[C@@H](O)C[C@]4(C)[C@@H]3CC[C@]12C | 88.5% | –
CCN1CCN(C(=O)N[C@H](C(=O)N[C@@H]2C(=O)N3C(C(=O)O)=C(CSc4nnnn4C)CS[C@@H]23)c2ccc(O)cc2)C(=O)C1=O | 124% [at 15.3 µM] | –
COc1cc(C)c(Sc2cnc(NC(=O)c3ccc(CNC(C)C(C)(C)C)cc3)s2)cc1C(=O)N1CCN(C(C)=O)CC1 (stereo not given) | – | 3320 nM (active)
Cn1c(Nc2ccc(C(F)(F)F)cc2)nc2cc(Oc3ccnc(-c4ncc(C(F)(F)F)[nH]4)c3)ccc21 | – | 16600 nM (active)
Cc1ncc(-c2ccnc(Nc3ccc(S(C)(=O)=O)cc3)n2)n1C(C)C | – | 1480 nM (active)
CCCCCCCN(CC)CCCC(O)c1ccc(NS(C)(=O)=O)cc1 (stereo not given) | – | 20900 nM (active)
Cc1cnc(NC(=O)Nc2cc(Br)c(C)cc2OC[C@@H]2CNCCO2)cn1 | – | 743 nM (active)
C=Cc1c(C)c2cc3nc(cc4[nH]c(cc5nc(cc1[nH]2)C(C)=C5CCC(=O)O)c(CCC(=O)OC)c4C)[C@@]1(C)C3=CC=C(C(=O)OC)[C@H]1C(=O)OC | – | 187 nM (active)

SMILES | viability (% of DMSO) | Potency
CC(=O)C1=C(O)C=C2Oc3c(C(C)=O)c(O)c(C)c(O)c3C2(C)C1=O (stereo not given) | 109% | –
NC(=O)Nc1sc(-c2ccc(F)cc2)cc1C(N)=O | – | 209 nM (active)
C=C[C@@H]1CN2CCC1C[C@H]2[C@H](O)c1ccnc2ccc(OC)cc12 (stereo not given in full) | 64.7% | –
Cc1[nH]c(C=C2C(=O)Nc3ccccc32)c(C)c1CCC(=O)O | – | 13200 nM (active)
O=C(O)C[C@H](O)C[C@H](O)C=Cc1c(C2CC2)nc2ccccc2c1-c1ccc(F)cc1 | – | 5900 nM (active)
N#Cc1c(NC(=O)c2cccc3ccccc23)sc2c1CCCC2 | – | 296 nM (active)
CC(C=CC(=O)NO)=C[C@@H](C)C(=O)c1ccc(N(C)C)cc1 | – | 209 nM (active)
CC(=O)NC(CS)C(=O)O (stereo not given) | 85.9% | –
C=C1C(=CC=C2CCC[C@]3(C)[C@@H]([C@H](C)CCCC(C)(C)O)CC[C@@H]23)C[C@@H](O)C[C@@H]1O | – | 4690 nM (active)
O=C1NC(=O)[C@@H](c2cn3c4c(cccc24)CCC3)[C@H]1c1c[nH]c2ccccc12 | – | 105 nM (active)
C=CCNC1=C2C[C@@H](C)C[C@H](OC)[C@@H](O)[C@@H](C)C=C(C)[C@H](OC(N)=O)[C@@H](OC)C=CC=C(C)C(=O)NC(=CC1=O)C2=O | – | 148 nM (active)
O=C1c2cccc(O)c2C(=O)c2c(O)cc(CO)cc21 | 82.7% | –
CS(=O)(=O)N1CCc2c(-c3cnc(N)nc3)nc(N3CCOCC3)nc21 | – | 66.2 nM (active)
Oc1ccc(-c2ccc(-c3cc(Nc4cccc(CNC5CC5)c4)n[nH]3)cc2)c(O)c1 | – | 743 nM (active)
C[C@H]1O[C@H](O[C@H]2[C@H](O)[C@@H](O)[C@@H](O[C@H]3[C@H](O)[C@@H](O)C(O)O[C@H]3CO)O[C@H]2CO)[C@H](O)[C@@H](O)[C@H]1N[C@H]1C=C(CO)[C@@H](O)[C@H](O)[C@@H]1O (stereo not given in full) | 113% | –
C[C@H](NC(=O)[C@@H](O)c1cc(F)cc(F)c1)C(=O)N[C@@H]1C(=O)N(C)c2ccccc2-c2ccccc21 | 99.4% | –
N#CC(=Cc1ccc(O)c(O)c1)C(=O)NCc1ccccc1 | 126% | –
CC(C)n1cnc2c(NCCc3ccc(O)cc3)nc(-c3csc4ccccc34)nc21 | 105% | –
COc1cc2c(Nc3ccc(Cl)c(Cl)c3F)ncnc2cc1OCC1C[C@@H]2CN(C)C[C@H]2C1 | – | 18700 nM (active)
CN(C)CC[C@H](c1ccc(Cl)cc1)c1ccccn1 | 81.5% | –
